According to PubChem BioAssay AID1159580 (chemical genetic matrix, 2015):
Among all 5,500 compounds or so, about 2,000 (36%) were called active. Roughly 18% stayed inconclusive and do not appear here. Rule as the data show it: active = normalized growth mostly below about 0.91 (no sharp cut-off); inconclusive = no clear call, values can overlap the other calls; inactive = mostly above about 0.92. The list shows a part of the results.

Assay: chemical genetic growth profiling, strain panel (AID 1159580);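 also: tested at 20 µM; growth read once vehicle control cultures reached saturation at 30 °C; 1 = growth at the plate median or of vehicle wells; lower values mean less growth of the strain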
Conditions: S. cerevisiae deletion strains, growth OD

Measured: normalized growth

O=c1cc(-c2ccccc2O)oc2cc(O)ccc12
inactive: locus YAL021C, strain ccr4, active compounds read low 1.05 | locus YAL026C, strain drs2, active compounds read low 0.977 | locus YAL030W, strain snc1, active compounds read low 0.985 | locus YBL061C, strain skt5, active compounds read low 0.976 | locus YBR009C, strain hhf1, active compounds read low 0.979 | locus YBR023C, strain chs3, active compounds read low 1 | locus YBR171W, strain sec66, active compounds read low 0.951 | locus YBR231C, strain swc5, active compounds read low 0.956 | locus YBR279W, strain paf1, active compounds read low 0.996 | locus YCL011C, strain gbp2, active compounds read low 0.977 | locus YCL016C, strain dcc1, active compounds read low 1.02 | locus YCL069W, strain vba3, active compounds read low 0.97 | locus YCR088W, strain abp1, active compounds read low 0.956 | locus YDL005C, strain med2, active compounds read low 0.956 | locus YDL040C, strain nat1, active compounds read low 0.967 | locus YDR001C, strain nth1, active compounds read low 0.978 | locus YDR069C, strain doa4, active compounds read low 0.95 | locus YDR137W, strain rgp1, active compounds read low 0.958 | locus YDR159W, strain sac3, active compounds read low 0.91 | locus YDR195W, strain ref2 0.962 | locus YDR297W, strain sur2, active compounds read low 0.964 | locus YDR334W, strain swr1, active compounds read low 0.973 | locus YDR335W, strain msn5, active compounds read low 0.979 | locus YDR392W, strain spt3, active compounds read low 0.92 | locus YEL003W, strain gim4, active compounds read low 0.968 | locus YEL037C, strain rad23, active compounds read low 0.962 | locus YEL061C, strain CIN8 (second series), active compounds read low 0.963 | locus YER015W, strain faa2, active compounds read low 0.974 | locus YER016W, strain bim1, active compounds read low 0.973 | locus YER111C, strain swi4, active compounds read low 0.951 | locus YER155C, strain BEM2 (second series), active compounds read low 0.955 | locus YFR010W, strain ubp6, active compounds read low 0.952 | locus YGL167C, strain pmr1, active compounds read low 0.972 | locus YGL173C, strain kem1, active compounds read low 0.95 | locus YGL227W, strain vid30, active compounds read low 0.964 | locus YGL240W, strain doc1, active compounds read low 0.963 | locus YGL253W, strain hxk2, active compounds read low 0.932 | locus YHR013C, strain ard1, active compounds read low 0.952 | locus YHR027C, strain rpn1, active compounds read low 0.965 | locus YHR030C, strain SLT2, active compounds read low 0.978 | locus YHR079C, strain IRE1, active compounds read low 0.987 | locus YHR142W, strain chs7, active compounds read low 0.965 | locus YJL092W, strain hpr5, active compounds read low 0.954 | locus YJL095W, strain BCK1 (second series), active compounds read low 0.994 | locus YJL095W, strain BCK1, active compounds read low 0.997 | locus YJL115W, strain asf1, active compounds read low 0.97 | locus YJL129C, strain trk1, active compounds read low 0.945 | locus YJL154C, strain vps35, active compounds read low 0.979 | locus YJL164C, strain tpk1, active compounds read low 0.992 | locus YJL166W, strain qcr8, active compounds read low 0.966 | locus YJR066W, strain TOR1, active compounds read low 0.929 | locus YKL160W, strain elf1, active compounds read low 1.03 | locus YKR026C, strain gcn3, active compounds read low 0.972 | locus YKR091W, strain srl3, active compounds read low 0.982 | locus YLL001W, strain dnm1, active compounds read low 0.987 | locus YLL026W, active compounds read low 0.969 | locus YLL041C, strain sdh2, active compounds read low 0.977 | locus YLR027C, strain aat2, active compounds read low 0.998 | locus YLR113W, strain HOG1, active compounds read low 1 | locus YLR221C, strain rsa3, active compounds read low 0.938 | locus YLR258W, strain gsy2, active compounds read low 0.994 | locus YLR262C, strain YPT6 (second series), active compounds read low 0.968 | locus YLR320W, strain mms22, active compounds read low 0.95 | locus YLR342W, strain FKS1, active compounds read low 0.974 | locus YLR357W, strain rsc2, active compounds read low 0.978 | locus YLR370C, strain arc18, active compounds read low 0.966 | locus YLR384C, strain iki3, active compounds read low 0.959 | locus YML120C, strain ndi1, active compounds read low 0.996 | locus YMR058W, strain fet3, active compounds read low 0.981 | locus YMR125W, strain sto1, active compounds read low 0.977 | locus YMR129W, active compounds read low 0.987 | locus YMR205C, strain PFK2, active compounds read low 0.996 | locus YMR231W, strain pep5, active compounds read low 0.966 | locus YNL071W, strain lat1, active compounds read low 0.991 | locus YNL183C, strain NPR1, active compounds read low 0.909 | locus YNL209W, strain ssb2, active compounds read low 0.996 | locus YNL248C, strain rpa49, active compounds read low 0.969 | locus YNL322C, strain KRE1 (second series), active compounds read low 0.974 | locus YNR049C, strain mso1, active compounds read low 0.979 | locus YOR001W, strain rrp6, active compounds read low 0.899 | locus YOR070C, strain gyp1, active compounds read low 0.978 | locus YOR080W, strain dia2, active compounds read low 0.972 | locus YOR083W, strain WHI5, active compounds read low 1.03 | locus YOR106W, strain vam3, active compounds read low 0.989 | locus YOR231W, strain MKK1, active compounds read low 0.989 | locus YOR265W, strain rbl2, active compounds read low 0.97 | locus YOR270C, strain vph1, active compounds read low 0.916 | locus YOR290C, strain snf2, active compounds read low 1.02 | locus YPL051W, strain arl3, active compounds read low 0.975 | locus YPL078C, strain atp4, active compounds read low 1.05 | locus YPL106C, strain sse1, active compounds read low 0.984 | locus YPL240C, strain hsp82, active compounds read low 0.971 | locus YPL256C, strain CLN2, active compounds read low 0.95
